# Inconclusive results are not listed. A call without a number means that no potency is given here. Unmarked numbers belong to inactive results. Active and inactive are the calls of the source. The call rests on the fitted dose curve; in most records, active means well fitted curve in the direction sought with a large enough effect; inconclusive means small, poorly fitted or top-dose-only effect, or another doubt; inactive means no such curve, though single readings can be large; an effect the other way counts as inactive or inconclusive.
# Key:
# [1] = target: ATP-dependent 6-phosphofructokinase (Trypanosoma brucei brucei) (UniProt O15648); assay: qHTS Assay to Find Inhibitors of T. brucei phosphofructokinase: hit validation (AID 492961);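 further: luminescence reports ADP formed as PFK phosphorylates fructose-6-phosphate with ATP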
# ATP-dependent 6-phosphofructokinase (Trypanosoma brucei brucei), sequence (O15648 whole entry, looked up): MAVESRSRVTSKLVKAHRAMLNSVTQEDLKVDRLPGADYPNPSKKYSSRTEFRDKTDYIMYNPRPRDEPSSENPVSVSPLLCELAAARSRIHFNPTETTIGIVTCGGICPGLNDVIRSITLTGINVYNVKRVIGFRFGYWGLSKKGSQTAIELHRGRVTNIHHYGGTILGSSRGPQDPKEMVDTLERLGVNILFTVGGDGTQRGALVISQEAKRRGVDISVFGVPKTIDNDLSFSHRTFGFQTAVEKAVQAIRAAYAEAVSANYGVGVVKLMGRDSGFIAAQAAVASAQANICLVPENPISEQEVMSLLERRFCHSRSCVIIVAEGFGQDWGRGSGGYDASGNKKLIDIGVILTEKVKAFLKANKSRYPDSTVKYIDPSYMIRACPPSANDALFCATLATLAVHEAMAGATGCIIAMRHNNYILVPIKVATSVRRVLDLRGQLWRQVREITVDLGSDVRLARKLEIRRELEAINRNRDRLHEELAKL
# Outline: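 ADP-Glo luminescence read-out of ADP formed by 1.25 nM PFK from 0.1 mM ATP and 0.5 mM F6P (TEA pH 8.0, 45 min, RT). Compounds titrated; activity normalized to no-enzyme and full-enzyme controls.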
# [2] = qHTS profiling for inhibitors of Plasmodium falciparum proliferation (AID 504749); further: potency means the concentration at half of the fitted maximal effect; on all read-outs here: nearly all actives have a fitted effect of over 60% in size; conditions: P. falciparum in erythrocytes, SYBR Green DNA, 72 h; for activity, negative = inhibition: at 28.7 µM (top of the series)
# Outline: (§1)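 SYBR Green fluorescence of parasite DNA, read after lysis and overnight dark incubation, measured growth over 72 h in erythrocyte culture at 0.3% parasitemia and 2.5% hematocrit. Data normalised to DMSO and 0.29 uM artemisinin, with plate-drift correction.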
# AA1029 = assay: as above; conditions: P. falciparum in erythrocytes, SYBR Green DNA, 72 h; series mostly up to 28.7 µM
# Outline: as §1
# ATS189 = assay: as above; conditions: P. falciparum in erythrocytes, SYBR Green DNA, 72 h; series mostly up to 28.7 µM
# Outline: as §1
# CP185 = assay: as above; conditions: P. falciparum in erythrocytes, SYBR Green DNA, 72 h; series mostly up to 28.7 µM
# Outline: as §1
# CP192 = assay: as above; conditions: P. falciparum in erythrocytes, SYBR Green DNA, 72 h; series mostly up to 28.7 µM
# Outline: as §1
# CP238 = assay: as above; conditions: P. falciparum in erythrocytes, SYBR Green DNA, 72 h; series mostly up to 28.7 µM
# Outline: as §1
# CP252 = assay: as above; conditions: P. falciparum in erythrocytes, SYBR Green DNA, 72 h; series mostly up to 28.7 µM
# Outline: as §1
# CP262 = assay: as above; conditions: P. falciparum in erythrocytes, SYBR Green DNA, 72 h; series mostly up to 28.7 µM
# Outline: as §1
# CP265 = assay: as above; conditions: P. falciparum in erythrocytes, SYBR Green DNA, 72 h; series mostly up to 28.7 µM
# Outline: as §1
# CP286 = assay: as above; conditions: P. falciparum in erythrocytes, SYBR Green DNA, 72 h; series mostly up to 28.7 µM
# Outline: as §1
# Dd2 = assay: as above; conditions: P. falciparum in erythrocytes, SYBR Green DNA, 72 h; series mostly up to 28.7 µM
# Outline: as §1
# FAB9 = assay: as above; conditions: P. falciparum in erythrocytes, SYBR Green DNA, 72 h; series mostly up to 28.7 µM
# Outline: as §1
# HB3 = assay: as above; conditions: P. falciparum in erythrocytes, SYBR Green DNA, 72 h; series mostly up to 28.7 µM
# Outline: as §1
# N140 = assay: as above; conditions: P. falciparum in erythrocytes, SYBR Green DNA, 72 h; series mostly up to 28.7 µM
# Outline: as §1
# CP191 = assay: as above; conditions: P. falciparum in erythrocytes, SYBR Green DNA, 72 h; series mostly up to 28.7 µM
# Outline: as §1
# CP211 = assay: as above; conditions: P. falciparum in erythrocytes, SYBR Green DNA, 72 h; series mostly up to 28.7 µM
# Outline: as §1
# CP217 = assay: as above; conditions: P. falciparum in erythrocytes, SYBR Green DNA, 72 h; series mostly up to 28.7 µM
# Outline: as §1
# ECU = assay: as above; conditions: P. falciparum in erythrocytes, SYBR Green DNA, 72 h; series mostly up to 28.7 µM
# Outline: as §1
# AS120 = assay: as above; conditions: P. falciparum in erythrocytes, SYBR Green DNA, 72 h; series mostly up to 28.7 µM
# Outline: as §1
smiles,measurement,setting,value
COc1ccc(C(=O)/C(Br)=C/C(=O)O)cc1,Potency,[1],inactive
same,"activity, negative = inhibition",[2]; parasite line A,-21.1%
same,"activity, negative = inhibition",[2]; parasite line B,-8.61%
same,Potency,AA1029,inactive
same,Potency,ATS189,inactive
same,Potency,CP185,inactive
same,Potency,CP192,inactive
same,Potency,CP238,inactive
same,Potency,CP252,inactive
same,Potency,CP262,inactive
same,Potency,CP265,inactive
same,Potency,CP286,inactive
same,Potency,Dd2,inactive
same,Potency,FAB9,inactive
same,Potency,HB3,inactive
same,Potency,N140,inactive
Nc1nc2[nH]cc(CCc3ccc(C(=O)NC(CCC(=O)O)C(=O)O)cc3)c2c(=O)[nH]1 (stereo unspecified),Potency,[1],inactive
same,Potency,[2]; parasite line A,0.126 µM (active)
same,Potency,[2]; parasite line B,0.199 µM (active)
same,Potency,ATS189,0.224 µM (active)
same,Potency,CP191,0.158 µM (active)
same,Potency,CP192,9.53 µM (active)
same,Potency,CP211,3.79 µM (active)
same,Potency,CP217,0.0562 µM (active)
same,Potency,CP238,11.2 µM (active)
same,Potency,CP252,0.158 µM (active)
same,Potency,CP262,0.426 µM (active)
same,Potency,Dd2,5.01 µM (active)
same,Potency,ECU,0.199 µM (active)
same,Potency,FAB9,0.316 µM (active)
same,Potency,HB3,0.0708 µM (active)
same,Potency,N140,3.16 µM (active)
C[N+]12CCCC[C@@H]1CCC(=C(c1cccs1)c1cccs1)C2 (stereo partly specified),Potency,[1],inactive
same,Potency,[2]; parasite line A,10 µM (active)
same,Potency,[2]; parasite line B,12.6 µM (active)
same,Potency,AA1029,8.91 µM (active)
same,Potency,AS120,10 µM (active)
same,Potency,CP185,8.91 µM (active)
same,Potency,CP191,8.91 µM (active)
same,Potency,CP192,10.7 µM (active)
same,Potency,CP211,13.5 µM (active)
same,Potency,CP217,7.94 µM (active)
same,Potency,CP262,inactive
same,Potency,CP286,6.31 µM (active)
same,Potency,ECU,1 µM (active)
same,Potency,FAB9,11.2 µM (active)
same,Potency,N140,12.6 µM (active)
CC1=C(c2ccc(NN=C(C#N)C#N)cc2)NNC(=O)C1,Potency,[1],inactive
same,"activity, negative = inhibition",[2]; parasite line A,-7.66%
same,"activity, negative = inhibition",[2]; parasite line B,20.7%
same,Potency,AA1029,inactive
same,Potency,AS120,inactive
same,Potency,ATS189,inactive
same,Potency,CP185,inactive
same,Potency,CP191,inactive
same,Potency,CP192,inactive
same,Potency,CP211,inactive
same,Potency,CP217,inactive
same,Potency,CP238,inactive
same,Potency,CP252,inactive
same,Potency,CP262,inactive
same,Potency,CP265,inactive
same,Potency,CP286,inactive
same,Potency,Dd2,inactive
same,Potency,ECU,inactive
same,Potency,FAB9,inactive
same,Potency,HB3,inactive
same,Potency,N140,inactive
COc1ccc(S(=O)(=O)N2c3ccc(Cl)cc3[C@](O)(c3ccccc3Cl)[C@@H]2C(=O)N2CCC[C@H]2C(N)=O)cc1OC,Potency,[1],inactive
same,"activity, negative = inhibition",[2]; parasite line A,-28.5%
same,"activity, negative = inhibition",[2]; parasite line B,-6.86%
same,Potency,ATS189,inactive
same,Potency,CP185,inactive
same,Potency,CP191,inactive
same,Potency,CP192,inactive
same,Potency,CP211,inactive
same,Potency,CP217,inactive
same,Potency,CP238,inactive
same,Potency,CP252,inactive
same,Potency,CP262,inactive
same,Potency,CP265,inactive
same,Potency,CP286,inactive
same,Potency,Dd2,inactive
same,Potency,FAB9,inactive
same,Potency,HB3,inactive
C[C@]12C=CC(=O)N[C@@H]1CC[C@@H]1C2CC[C@]2(C)C(C(=O)Nc3cc(C(F)(F)F)ccc3C(F)(F)F)CC[C@@H]12 (stereo partly specified),Potency,[1],inactive
same,"activity, negative = inhibition",[2]; parasite line A,-5.45%
same,Potency,[2]; parasite line B,11.2 µM (active)
same,Potency,AA1029,inactive
same,Potency,AS120,inactive
same,Potency,ATS189,inactive
same,Potency,CP185,inactive
same,Potency,CP191,inactive
same,Potency,CP192,inactive
same,Potency,CP211,inactive
same,Potency,CP217,inactive
same,Potency,CP238,inactive
same,Potency,CP252,inactive
same,Potency,CP262,inactive
same,Potency,CP265,inactive
same,Potency,CP286,6.31 µM (active)
same,Potency,Dd2,inactive
same,Potency,ECU,inactive
same,Potency,N140,inactive
CC(=O)OC1C([N+]2(C)CCCCC2)C[C@H]2C3CC[C@H]4C[C@H](OC(C)=O)C([N+]5(C)CCCCC5)CC4(C)C3CCC12C (stereo partly specified),Potency,[1],inactive
same,"activity, negative = inhibition",[2]; parasite line A,-25%
same,"activity, negative = inhibition",[2]; parasite line B,8.8%
same,Potency,AA1029,inactive
same,Potency,AS120,inactive
same,Potency,ATS189,inactive
same,Potency,CP185,inactive
same,Potency,CP191,inactive
same,Potency,CP217,inactive
same,Potency,CP238,inactive
same,Potency,CP252,inactive
same,Potency,CP262,inactive
same,Potency,CP265,inactive
same,Potency,CP286,inactive
same,Potency,Dd2,inactive
same,Potency,ECU,inactive
same,Potency,FAB9,inactive
same,Potency,HB3,inactive
same,Potency,N140,inactive
CCN(CC)CCOCCOC(=O)C(CC)(CC)c1ccccc1 (tested in a mixture with another compound),Potency,[1],inactive
same,Potency,CP191,10 µM (active)
same,Potency,CP192,inactive
same,Potency,CP262,inactive
same,Potency,CP265,1.12 µM (active)
same,Potency,Dd2,0.891 µM (active)
same,Potency,ECU,inactive
same,Potency,FAB9,inactive

# Reference: PubChem BioAssay (NCATS)
